Rows were chosen to be rich in hits. Some 0.5% of all compounds tested hit in one or more screens of this group.
AddAB inh: growth inhibition of E. coli expressing H. pylori AddAB, primary screen, AddAB inhibitor project, absorbance | AID 435030, 2010 | actives 0.29% (n = 330,000) | inhibition, % at 11.9 µM; in the data active = inhibition above about 12%
phage Ecoli inh: growth loss of phage-infected E. coli, primary screen, RecBCD inhibitor project, absorbance, with phage, HTS. inhibition, % at 11.9 µM. actives 0.26% (n = 360,000). AID 651602, 2012; in the data active = inhibition above about 11%
E coli growth-1: E. coli growth inhibition, primary screen, OD600 | actives 0.21% (n = 330,000) | OD600 absorbance (concentration not given with the values) | Escherichia coli growth, 23 h; hits give low values;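 active = OD600 absorbance below the run mean of sample wells minus 3.6 SD, in any replicate, cut at about 0.56 in these data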
E coli growth-2: E. coli V3065 growth inhibition, primary screen, counter-screen for AddAB inhibitor project, absorbance, OD600 | 18 h | inhibition, % at 11.9 µM | actives 0.27% (n = 330,000) | AID 449728, 2010;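 active = inhibition above the campaign's mean inhibition across all tested compounds plus 3 SD, cut at about 9.9% in these data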;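 also: uninfected addAB+ strain grown without phage in ampicillin broth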
Tat transport: E. coli Tat export inhibitors, primary screen, MC4100, TorA-mCherry reporter, fluorescence, single point. inhibition, % at 10 µM. actives 0.036% (n = 340,000). AID 488895, 2010;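 active = mean replicate inhibition at least 50% and at least half of replicates individually reaching 50%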;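 also: exported cargo escapes ClpAP degradation while cytoplasmic cargo is degraded and loses fluorescence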
AddAB confirm: growth loss of phage-infected E. coli expressing H. pylori AddAB, confirmation, AddAB inhibitor project, absorbance, E. coli V3065, T4 phage, triplicate; actives 64% (n = 880); AID 488942, 2010; shares compounds with AddAB inh; OD; T4 phage with gene 2 nonsense mutations; inhibition, % at 11.9 µM;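 active = mean inhibition above a set limit taken from the earlier primary screen, cut at about 13% in these data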;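 also: higher means less bacterial growth since AddAB block lets phage replicate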
RecBCD counter: growth loss of RecBCD+ E. coli with mutant T4 phage, counter-screen for AddAB inhibitor project, absorbance, V66 E. coli | actives 73% (n = 880) | AID 488955, 2010 | shares compounds with AddAB inh | OD growth | inhibition, % at 11.9 µM;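 active = mean inhibition above the mean of solvent-only control wells plus 3 SD, cut at about 4% in these data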;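 also: optical density read after an 18 h incubation at 37 °C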
bact viab count: bacterial viability inhibition counter-screen, confirmation, counter-screen for AddAB inhibitor project, absorbance | shares compounds with AddAB inh | absorbance (AddAB counterscreen) | inhibition, % at 11.9 µM | actives 35% (n = 880) | AID 488956, 2010; in the data active = inhibition above about 25%
Hits are given with their value; - = inactive; . = no result shown.

SMILES	AddAB inh	phage Ecoli inh	E coli growth-1	E coli growth-2	Tat transport	AddAB confirm	RecBCD counter	bact viab count
O=C(CCN1C(=O)/C(=C\c2ccccc2)SC1=S)NNC(=O)c1ccccc1O	16	-	-	-	-	-	5.0	-
O=C(NC(c1ccccc1)c1c(O)ccc2ccccc12)c1ccccc1Cl (stereo not drawn)	-	-	-	-	-	.	.	.
Cc1ccc(NC(=O)CSc2n[nH]c(C)c2[N+](=O)[O-])cc1	14	-	-	-	-	-	4.7	-
Cc1[nH]n(-c2ccccc2)c(=O)c1C(=O)c1ccc(Cl)cc1	97	-	-	96	-	-	-	-
CN1CC2C3C(=O)N(C)C(=O)C3[C@](C)(C1=O)N2C(=O)c1ccc(C(F)(F)F)cc1 (stereo partly drawn)	.	.	-	.	.	.	.	.
O=C(NCCSc1c[nH]c2ccccc12)c1ccco1	81	-	-	27	-	-	-	-
O=C(/C=C/c1ccccc1Cl)c1ccccc(=O)c1O	15	-	-	-	-	-	8.3	-
COc1ccc(NC(=O)CON=C(C)c2cccs2)cc1	.	.	-	.	.	.	.	.
O=[N+]([O-])c1ccc(N/N=C/c2ccc[nH]2)cc1	12	-	.	-	-	13	-	-
CC(=O)NC(c1cc(Cl)c2cccnc2c1O)C1CC1 (stereo not drawn)	-	-	-	-	-	.	.	.
NC(=O)NOCc1ccccc1	98	-	-	-	-	-	-	-
CCn1cc(C(=O)O)c(=O)c2cc(F)c(N3CCN(C(=S)NC(=O)c4ccccc4Cl)CC3)cc21	98	-	0.075	84	-	102	100	102
COc1ccc(S(=O)(=O)N2CCC(C(=O)NCCc3ccc(OC)c(OC)c3)CC2)cc1	.	-	.	.	.	.	.	.
Cc1nc2oc3c(=O)[nH]cnc3c2c2c1COC(C)(C)C2	31	-	-	-	-	-	-	-
CC1SC(=C(C#N)C(=O)NCc2ccco2)N(Cc2ccco2)C1=O (stereo not drawn)	.	.	-	.	.	.	.	.
CCN(Cc1ccccc1)C(=O)Cn1cc2c(n1)CCCC2	12	-	-	-	-	-	-	-
O=C(NC(c1ccc(Cl)cc1)c1c(O)ccc2ccccc12)c1ccccc1 (stereo not drawn)	14	-	-	-	-	-	-	-
Cc1ccc(-c2cc(C(F)(F)F)n3ncc(C(=O)O)c3n2)cc1	.	-	-	.	-	.	.	.
CC(=NNC(=O)c1cccc(NN=C(C)c2cc(O)ccc2O)c1)c1cc(O)ccc1O	.	.	-	.	.	.	.	.
C=CCCCCCCCCC(=O)N1CCN(c2cc3c(cc2F)c(=O)c(C(=O)O)cn3CC)CC1	41	-	0.3	35	-	98	4.0	72
CCCC(=O)NC(Nc1ccc(S(=O)(=O)Nc2cc(C)on2)cc1)(C(F)(F)F)C(F)(F)F	16	-	-	-	-	-	-	-
CC(C)CC(=O)Nc1ccccc1N1CCN(c2ccccc2)CC1	15	-	-	-	-	-	-	-
O=C1CCCCC1=NNc1ccc(OCc2ccccc2)cc1	.	.	-	.	.	.	.	.
O=C(Nc1nnc(-c2ccco2)o1)c1cccc(Cl)c1	15	-	-	-	-	-	-	-
O=C(Nc1nnc(-c2ccccn2)o1)c1cccc(Cl)c1	-	-	-	-	-	.	.	.
SMILES	AddAB inh	phage Ecoli inh	E coli growth-1	E coli growth-2	Tat transport	AddAB confirm	RecBCD counter	bact viab count
Cc1nc2ccccc2c(=O)n1/N=C/c1ccc([N+](=O)[O-])o1	-	.	.	-	.	.	.	.
CCN1CCN(C(=O)C2CCN(c3nnc(-n4c(C)ccc4C)s3)CC2)CC1	131	-	-	-	-	-	-	-
COc1ccc([N+](=O)[O-])cc1NC(=O)C(C)OC(=O)C1CCC1 (stereo not drawn)	98	-	-	95	-	-	-	-
CCOC1OC(C(=O)N2CCOCC2)=CC(c2ccc(Br)cc2)C1CCCO (stereo not drawn)	.	.	-	.	.	.	.	.
O=Cc1c(-c2ccc(F)cc2)nc2ccccn12	98	-	-	97	-	-	-	-
Cc1[nH]nc(SCC(=O)Nc2ccc(C#N)cc2)c1[N+](=O)[O-]	-	-	.	-	-	.	.	.
